Measurements from PubChem BioAssay (NCATS).
Results filed as inconclusive are left out. Active and inactive are the calls of the source. The call rests on the fitted dose curve; in most records, active means well fitted cell-killing curve with a large enough effect; inconclusive means small, poorly fitted or top-dose-only effect, or effect the other way; inactive means no such curve, though single readings can be large or run the other way.
Potency means the concentration at half of the fitted maximal effect.

Test: Quantitative High-Throughput drug screen in 47 multiple myeloma cell lines against the NCATS MIPE library collection: KMS12PE_JCRB cell viability assay (AID 1918972); further: nearly all actives have a fitted effect of over 30% in size
Conditions: KMS12PE myeloma viability, CellTiter-Glo ATP, 48 h; series mostly up to 45.8 µM
Outline: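 Steps: seed 500 cells per well; pin-transfer MIPE 4.0 library; incubate 48 h at 37C, 5% CO2, humidified; add CellTiter-Glo, 5 min room temperature; read luminescence.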
In the case of `Cc1cc(Nc2nc(N[C@@H](C)c3ccc(F)cc3)c(C#N)cc2F)n[nH]1`, the Potency is reported as 935 nM (active). In the case of `COc1cccc(-c2ccc(NC(=O)C3=C(C(=O)O)CCC3)c(F)c2)c1`, the Potency is reported as 2960 nM (active). For `CC(C)Nc1cc(C(F)(F)F)cc2nc(NC(=O)c3cccnc3)nn12`, the Potency was “inactive”. In the case of `CC(C)c1cc(-c2n[nH]c(=O)n2-c2ccc3c(ccn3C)c2)c(O)cc1O`, the Potency is reported as 33.2 nM (active). For `Nc1nccc(Oc2ccc(NC(=O)c3c[nH]cc(-c4ccc(F)cc4)c3=O)cc2F)c1Cl`, the Potency was “inactive”. In the case of `Clc1cccc(-c2nnnn2Cc2cccnc2)c1Cl`, the Potency is reported as “inactive”. For `CCNC(=O)Nc1ccc2ncc(Nc3ccc(C)cc3)nc2n1`, the Potency was 2350 nM (active). In the case of `COc1ccc2c(c1)CC[C@@H](CN(C)CC(=O)O)[C@H]2c1ccccc1`, the Potency is reported as 1050 nM (active). For `Cc1cn2cc(C(=O)N(C)CCO)cc(N[C@@H]3CCOc4cccc(C)c43)c2n1`, the Potency was “inactive”. With `Cn1c(=O)n(-c2ccc(C(C)(C)C#N)cc2)c2c3cc(-c4cnc5ccccc5c4)ccc3ncc21` the Potency was 52.6 nM (active). For `CC1(C)CC(=O)c2c(C(F)(F)F)nn(-c3ccc(C(N)=O)c(NC4CCC(OC(=O)CN)CC4)c3)c2C1` (centres undefined), the Potency was 132 nM (active). In the case of `C=CC(=O)Nc1cccc(Oc2nc(Nc3ccc(N4CCN(C)CC4)cc3)ncc2Cl)c1`, the Potency is reported as 1870 nM (active). With `Nc1cccc(-c2cc3c(Oc4cccc(O)c4)ncnc3[nH]2)c1` the Potency was “inactive”. With `O=c1c2ccccc2nc2n1CCc1c-2[nH]c2ccccc12` the Potency was “inactive”. With `C[C@]12CC[C@H](O)CC1=CCC1C2CC[C@]2(C)C(n3cnc4ccccc43)=CCC12` (some centres undefined) the Potency was “inactive”. With `OCc1ccc(-c2ccc(-c3ccc(CO)s3)o2)s1` the Potency was 235 nM (active). In the case of `Clc1ccc2ncc(-c3cccc(NC4CNC4)n3)n2c1`, the Potency is reported as 5900 nM (active). For `CC1(C)CCC(c2ccc(Cl)cc2)=C(CN2CCN(c3ccc(C(=O)NS(=O)(=O)c4ccc(N[C@H](CCN5CCOCC5)CSc5ccccc5)c(S(=O)(=O)C(F)(F)F)c4)cc3)CC2)C1`, the Potency was 10.5 nM (active). For `CC(C)c1noc(N2CCC(COc3ccc(-c4ccc(S(C)(=O)=O)cc4)nc3)CC2)n1`, the Potency was 418 nM (active). For `NCC(=O)Nc1ccc(-n2nc(C(F)(F)F)cc2-c2ccc3c(ccc4ccccc43)c2)cc1`, the Potency was 526 nM (active). In the case of `C1Cc2[nH]nc(-c3nn[nH]n3)c2C1`, the Potency is reported as “inactive”. For `O=C(O)CCCc1c[nH]c2ccccc12`, the Potency was “inactive”. In the case of `NC1(Cc2ccc(Cl)cc2)CCN(c2ncnc3[nH]ccc23)CC1`, the Potency is reported as 3720 nM (active). In the case of `CCCNC(=O)Nc1ccc(Oc2ncnc3cc(OC)c(OC)cc23)cc1Cl`, the Potency is reported as “inactive”.
